Each structure is given as a SMILES string. In all, about 16,000 compounds went through this assay and about 5,100 (32%) were called active. Inconclusive results (about 25%) are left out. Calls follow the shape of the dose curve; as a rule, active = well fitted curve in the direction sought with a large enough effect; inconclusive = small, poorly fitted or top-dose-only effect, or effect the other way; inactive = no such curve, though single readings can be large or run the other way. Some of the results follow.
% is scaled to controls: 0 for no effect and ±100 for the full control effect.

This assay deals with Cytochrome P450 3A4 (Homo sapiens) (UniProt P08684). Briefly: Cytochrome panel assay with activity outcomes. The note with it: recombinant CYP, pro-luciferin dealkylation, luminescence, p450-cyp3a4; series mostly up to 57.1 µM.
Chain of Cytochrome P450 3A4 (Homo sapiens) (P08684 whole entry, looked up): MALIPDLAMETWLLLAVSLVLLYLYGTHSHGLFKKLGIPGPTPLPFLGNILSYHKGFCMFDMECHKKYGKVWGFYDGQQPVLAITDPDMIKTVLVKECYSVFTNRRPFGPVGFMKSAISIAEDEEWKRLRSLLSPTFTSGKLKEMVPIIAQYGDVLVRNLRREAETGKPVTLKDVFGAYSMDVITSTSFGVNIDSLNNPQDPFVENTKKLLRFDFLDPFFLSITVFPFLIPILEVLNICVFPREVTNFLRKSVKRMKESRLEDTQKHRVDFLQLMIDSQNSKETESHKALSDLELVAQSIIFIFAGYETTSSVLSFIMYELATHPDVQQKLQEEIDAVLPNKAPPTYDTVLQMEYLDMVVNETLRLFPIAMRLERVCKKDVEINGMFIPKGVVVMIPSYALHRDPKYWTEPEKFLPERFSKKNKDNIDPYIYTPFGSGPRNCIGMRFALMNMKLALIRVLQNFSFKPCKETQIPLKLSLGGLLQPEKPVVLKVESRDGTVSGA
With `O[C@H](CNc1ccccn1)c1ccccc1`, the activity, negative = inhibition was -27.1% [at 11.4 µM] (inactive).

Regarding `COc1cc([N+](=O)[O-])ccc1NC(=O)CCCOc1cccc(C)c1`, the half-maximal activity concentration (AC50) was 5.01 µM (active).

As to `CCNc1ncc2nc(-c3cccs3)c(=O)n(CCC#N)c2n1`, the AC50 is 6.31 µM (active).

With `CCC(C)[C@H](NC(=O)NC1CCN(Cc2ccccc2)CC1)C(=O)OC` (some centres not stated), the AC50 result was “inactive”.

Turning to `Oc1ccc(Cc2nccc3cc(O)c(O)cc23)cc1O`, the activity, negative = inhibition is -11.6% [at 11.4 µM] (inactive).

As to `O=C1CCCCC(=O)c2ccccc2N1`, the AC50 entry is “inactive”.

Turning to `O=C1c2ccccc2C(=O)N1CC1c2ccccc2CCN1S(=O)(=O)c1ccccc1` (configuration not stated), the AC50 was 2 µM (active).

Consider `CC(=O)OCCCN1c2ccccc2Nc2nnc(-c3ccccc3)cc21`, for which the concentration at half-maximal activity (AC50) is 12.6 µM (active).

For `O=C(c1ccncc1)N1CCC2(CC1)CCN(c1ccccn1)CC2`, the AC50 result was “inactive”.

Take `CCOC(=O)N/N=C/c1ccc(F)cc1`: the AC50 entry is “inactive”.

Turning to `CCOC(=O)COc1c(C=O)cc(Br)cc1OC`, the AC50 result is “inactive”.

For `CC(C)CC(=O)N1CCC(N2CCN(c3ccccc3)CC2)CC1`, the activity, negative = inhibition was 6.02% [at 2.29 µM] (inactive).

Turning to `CCCN(C(=S)Nc1ccccc1)C1CCS(=O)(=O)C1` (configuration not stated), the AC50 entry is “inactive”.

Turning to `NC(=S)N/N=C/c1ccccc1OCc1cccc(Cl)c1`, the activity, negative = inhibition is -18.2% [at 2.29 µM] (inactive).

Take `CNc1nc(NCCOC23CC4CC(CC(C4)C2)C3)nc(OCC(F)(F)F)n1`: the AC50 is 25.1 µM (active).

`CC1(C)CCCN(C(=O)N2c3ccccc3Sc3ccccc32)C1`: the activity, negative = inhibition is -13% [at 2.29 µM] (inactive).

Take `C[N+]1(CCC[N+]2(C)C[C@H]3[C@H](C2)[C@H]2C=C[C@@H]3CC2)CCOCC1` (some centres not stated): the activity, negative = inhibition was 31.7% [at 11.4 µM] (inactive).

For `C1CCc2nnnn2CC1`, the AC50 entry was “inactive”.

With `NC(=O)c1ccc(NC(=O)C2CCCO2)cc1` (configuration not stated), the AC50 entry was “inactive”.

`Cc1ccccc1/C=N\NC(=O)c1csnn1`: the AC50 result was “inactive”.

With `Cc1[nH]n(-c2ccccc2)c(=O)c1CCOC(=O)c1cccc(C(F)(F)F)c1`, the AC50 was 3.16 µM (active).

In the case of `CCCS(=O)(=O)N1CCCC(C(=O)NCc2cccnc2)C1` (configuration not stated), the activity, negative = inhibition was -7.24% [at 2.29 µM] (inactive).

For `Cc1ccc(/C=N/NC(=O)Cn2nccc2C)o1`, the AC50 result was “inactive”.

On to `Cc1ccc(C(=O)CNc2nc3c(c(=O)[nH]c(=O)n3C)n2Cc2ccccc2)cc1`, for which the AC50 is 5.01 µM (active).

Consider `O=C(c1sc2ccccc2c1Cl)N1CCN(c2ccc(F)cc2)CC1`, for which the AC50 was 14.1 µM (active).

For `C=CCn1c(SCC(=O)NC2CCCCC2)nnc1C1CCCCC1`, the AC50 is 8.91 µM (active).

Turning to `COC(=O)[C@H]1C[C@@H]1[C@H](NC(=O)c1cccnc1)c1ccccc1`, the concentration at half-maximal activity (AC50) is 5.01 µM (active).

Take `Cc1cccc(C)c1NC(=O)COc1cccc(/C=N/NC(=O)C(=O)NCc2ccccc2)c1`: the AC50 result was “inactive”.

Take `COc1ccccc1-c1ccc2ncnc(NCc3cccnc3)c2c1`: the AC50 is 0.631 µM (active).

As to `Clc1ccc(SCc2cc(-c3ccccc3)no2)cc1`, the AC50 entry is “inactive”.

With `CCN(CC)CCOC(=O)c1c(C)n(C)c2ccc(OC)cc12`, the AC50 result is “inactive”.

On to `O=S(=O)(c1ccccc1)N1CCC2(CCN(Cc3ccncc3)CC2)CC1`, for which the AC50 is 3.98 µM (active).

Turning to `N=C(N)SCCSC(=N)N`, the activity, negative = inhibition was -5.54% [at 11.4 µM] (inactive).

With `Cc1nc2c(O)cccc2c(=O)[nH]1`, the AC50 entry was “inactive”.

With `Cc1cc(C(=O)N[C@H](c2ccccc2)[C@@]2(C)C[C@@H]2[C@@H](C)C(=O)Nc2ccc3ccccc3c2)n(C)n1`, the AC50 was 0.794 µM (active).

Take `CCOC(=O)C1=C2SCC(=O)N2C(N)=C(C#N)C1`: the AC50 result is “inactive”.

`CCN(CC)c1ccc2c(Cl)cc(=O)oc2c1`: the AC50 was 25.1 µM (active).

Take `COc1ccc(C2/C(=C(/O)c3ccccc3)C(=O)C(=O)N2CC(C)O)c(OC)c1` (configuration not stated): the AC50 entry is “inactive”.

As for `CCCC[C@@H]1C[C@H]1C(NC(=O)c1ccc(C(F)(F)F)cc1)c1ccc(C(=O)OC)cc1` (some centres not stated), the AC50 was 5.01 µM (active).

Regarding `COc1ccc(/C=N/NC(=O)c2ccn[nH]2)cc1COc1ccc(Cl)cc1`, the activity, negative = inhibition is -16.8% [at 2.29 µM] (inactive).

For the molecule `O=C(Nc1ccc2ccccc2c1)c1onc2c1CCCC2`, the AC50 entry is “inactive”.

`O=C(CSc1nnc(-c2ccc(Cl)cc2Cl)n1C1CCCCC1)NC1CCS(=O)(=O)C1` (configuration not stated): the AC50 is 10 µM (active).

In the case of `COc1ccc(N(C(=O)Cn2nnc3ccccc32)C2(C(=O)NC3CCCC3)CCCCC2)cc1`, the AC50 was 2 µM (active).

With `COc1cccc(-c2nccc(NCc3cccc(C)c3)n2)c1`, the AC50 was 3.98 µM (active).

Take `Cc1cc(C)n(-c2nc3c(c(=O)[nH]c(=O)n3C)n2CC(C)C)n1`: the AC50 entry is “inactive”.

In the case of `CN(C)c1ccc(-c2nc3n(n2)C(c2cccnc2)C2=C(CC(C)(C)CC2=O)N3)cc1` (configuration not stated), the AC50 was 2.24 µM (active).

In the case of `O=C(c1ccc(Cl)cc1)N1CCCC(c2ccccc2)=N1`, the activity, negative = inhibition was 13% [at 2.29 µM] (inactive).

In the case of `Cc1noc(C)c1C(=O)N1CCC2(CCN(Cc3ccccc3)CC2)CC1`, the AC50 result is “inactive”.

Take `COc1ccc(-c2nnc(SCc3cccc(C)c3)n2N)cc1`: the AC50 is 10 µM (active).

Regarding `C[C@@](N)(Cc1ccc(O)cc1)C(=O)O`, the AC50 result is “inactive”.

Take `O=C(O)CN(CCN(CC(=O)O)CC(=O)O)CC(=O)O.[Cu]`: the activity, negative = inhibition was 10.2% [at 11.4 µM] (inactive).

`Cc1ccc(C(=O)CSc2nc(C)cc(=O)[nH]2)cc1`: the AC50 entry was “inactive”.

In the case of `COC(=O)C1=C(C)OC(N)=C(C#N)C1c1cc(OC)ccc1OC` (configuration not stated), the AC50 is 8.91 µM (active).

`Cc1ccc(C(=O)/C=C2\NCC(C)NC2=O)cc1` (configuration not stated): the AC50 result is “inactive”.

With `Cc1cc(Cl)ccc1OCC(=O)N/N=C1\CCCc2ccccc21`, the AC50 was 12.6 µM (active).

Turning to `CC1CN(C(=O)c2cc3c(s2)CCC3)CC(C)O1` (configuration not stated), the AC50 result was “inactive”.

As for `Cc1ccc(C(=O)Cn2nnc3c(sc4nc5c(c(-c6ccccc6)c43)CCC5)c2=O)cc1`, the AC50 result is “inactive”.

`Cc1c(NC(=O)/C=C/C(=O)O)cccc1[N+](=O)[O-]`: the AC50 entry is “inactive”.

For `Nc1ccc(Sc2cnn(-c3ccccc3)c(=O)c2Cl)cc1`, the AC50 is 8.91 µM (active).

For `O=[N+]([O-])c1cccc2cn[nH]c12`, the AC50 result was “inactive”.

For `OC[C@@H](O)[C@@H](O)[C@@H](O)[C@@H](O)c1nc2ccc(Cl)cc2[nH]1`, the activity, negative = inhibition was -5.7% [at 11.4 µM] (inactive).

As to `OC[C@@H]1O[C@@H](O)[C@H](N=Cc2ccc3c(c2)OCO3)[C@@H](O)[C@@H]1O`, the activity, negative = inhibition is -4.87% [at 11.4 µM] (inactive).

Take `O=C(CSc1nc2ccccc2o1)Nc1ccccc1N1CCCCCC1`: the AC50 was 3.98 µM (active).

Regarding `COc1ccc(C(C(=O)NC2CCCC2)N(C(=O)c2snc(-c3ccc(F)cc3)c2N)c2ccccc2)cc1` (configuration not stated), the activity, negative = inhibition is -12% [at 2.29 µM] (inactive).

As for `CCN(CC)CCOc1ccc(Cc2ccccc2)cc1`, the AC50 entry was “inactive”.

For `NC(=NCCCCCCN=C(N)/N=C(\N)Nc1ccc(Cl)cc1)/N=C(\N)Nc1ccc(Cl)cc1`, the AC50 entry is “inactive”.

With `CCOc1cc(C)ccc1OCc1nnc(SCC(=O)c2cccc([N+](=O)[O-])c2)n1CC`, the concentration at half-maximal activity (AC50) is 2.82 µM (active).

Consider `CCOc1cccc(C2C(C(=O)c3ccc(C)o3)=C(O)C(=O)N2Cc2ccncc2)c1` (configuration not stated), for which the AC50 is 5.01 µM (active).

For `COc1ccc(-c2cnnn2-c2ccc(NC(=O)c3ccco3)cc2)cc1OC`, the AC50 is 1 µM (active).

`N[C@H](C(=O)O)C1[C@H](C(=O)O)[C@H]1C(=O)O` (some centres not stated): the AC50 entry was “inactive”.

In the case of `COc1ccc(OC)c2c(=S)c3ccccc3[nH]c12`, the AC50 is 7.94 µM (active).

`CCOc1ccc(S(=O)(=O)NCc2ccc(F)cc2)c2cccnc12`: the AC50 was 15.8 µM (active).

`C[C@@H](CN1c2ccccc2Sc2ccccc21)N(C)C`: the AC50 result is “inactive”.

For the molecule `N[C@H](CCCP(=O)(O)O)C(=O)O`, the AC50 result is “inactive”.

Turning to `O=C(CCN1C(=O)S/C(=C\c2ccccc2)C1=O)Nc1ccc(S(=O)(=O)Nc2nccs2)cc1`, the AC50 is 5.01 µM (active).

For the molecule `Cc1cc(C)n(-c2nc(NC(C)(C)C)nc(NC(C)(C)C)n2)n1`, the AC50 result was “inactive”.

As to `CCC1CCc2c(c3ccccc3[nH]c2=O)O1` (configuration not stated), the activity, negative = inhibition was -20.1% [at 2.29 µM] (inactive).

Consider `CN(Cc1ccccc1)C(=O)CC(c1ccccc1)c1cc(Cl)ccc1O` (configuration not stated), for which the AC50 was 14.1 µM (active).

For `CCC(C)NC(=O)C1CC(c2ccc(OC)cc2)=NO1` (configuration not stated), the AC50 result is “inactive”.

Consider `C=CCSc1nc(C)cc(/C=C\c2ccccc2)c1C#N`, for which the AC50 was 4.47 µM (active).

In the case of `NC(N)=NC(N)=Nc1c(F)c(F)c(F)c(F)c1F`, the activity, negative = inhibition is -1.13% [at 11.4 µM] (inactive).

Turning to `CC(C)=CCC1=C(OCC(=O)O)C(=O)c2ccccc2C1=O`, the activity, negative = inhibition was -24.9% [at 11.4 µM] (inactive).

Regarding `CCCC[C@@H]1C[C@H]1C(NC(=O)c1cccs1)c1ccccc1C(F)(F)F` (some centres not stated), the AC50 is 3.16 µM (active).

With `Nc1c(-c2ccccc2)cnn1-c1cccc([N+](=O)[O-])c1`, the AC50 was 14.1 µM (active).

In the case of `CC(=O)N(CC(O)CN(C(C)=O)c1c(I)c(C(=O)NC[C@@H](O)CO)c(I)c(C(=O)NC[C@@H](O)CO)c1I)c1c(I)c(C(=O)NC[C@@H](O)CO)c(I)c(C(=O)NC[C@@H](O)CO)c1I`, the activity, negative = inhibition is 3.05% [at 25.6 µM] (inactive).

With `COC(=O)c1ccc(NC(=O)c2ccccc2NS(=O)(=O)c2ccccc2)cc1`, the AC50 was 7.94 µM (active).

Take `O=C(O)c1c2c(c(O)c3c1CN(C1CCCCC1)CO3)OCN(C1CCCCC1)C2`: the activity, negative = inhibition is -0.201% [at 11.4 µM] (inactive).

As for `c1csc(CNc2nc(-c3ccoc3)nc3ccccc23)c1`, the half-maximal activity concentration (AC50) was 7.94 µM (active).

As for `COCC(C)NCc1cccc([N+](=O)[O-])c1` (configuration not stated), the AC50 result is “inactive”.

For the molecule `COc1cc(/C=C(\C#N)C(N)=O)cc(CSc2nc3ccccc3s2)c1O`, the concentration at half-maximal activity (AC50) was 3.98 µM (active).

With `Oc1[nH]c2ccccc2c1/C=N/c1nccs1`, the AC50 is 15.8 µM (active).

On to `CN(C)c1ccc(-c2cc(-n3ccnc3)ncn2)cc1`, for which the AC50 is 0.0631 µM (active).

Consider `C/C(=N/NS(=O)(=O)c1ccc(C)cc1)c1cccc(NC(=O)c2cccc(Cl)c2)c1`, for which the concentration at half-maximal activity (AC50) was 1.41 µM (active).

On to `C[C@H](O)CO[C@H]1[C@H]2O[C@H]3[C@H](O)[C@@H](O)[C@@H](O[C@H]4[C@H](O)[C@@H](O)[C@@H](O[C@H]5[C@H](O)[C@@H](O)[C@@H](O[C@H]6[C@H](O)[C@@H](OC[C@H](C)O)[C@@H](O[C@H]7[C@H](O)[C@@H](OC[C@H](C)O)[C@@H](O[C@H]8[C@H](O)[C@@H](O)[C@@H](O[C@@H]([C@@H]1O)[C@@H](CO)O2)O[C@@H]8CO)O[C@@H]7CO)O[C@@H]6CO)O[C@@H]5CO)O[C@@H]4CO)O[C@@H]3CO`, for which the AC50 entry is “inactive”.

As to `Nc1cccc2cnccc12`, the AC50 was 7.94 µM (active).

As for `CC1CCN(CCCn2c(=S)[nH]c3ccc(N4CCOCC4)cc3c2=O)CC1`, the AC50 entry is “inactive”.

As for `C[C@@H](c1ccccc1)N1C(=O)[C@@H]2[C@H]3C(=CC[C@H]2C1=O)C(=O)[C@H]1O[C@H]1[C@H]3O`, the activity, negative = inhibition is -19.9% [at 11.4 µM] (inactive).
